Screens (PubChem BioAssay)
mHTT CaM bind: mutant huntingtin-calmodulin interaction inhibitors – biochemical, AlphaScreen, primary screen | P42858 | AlphaScreen His-mHTT/GST-CaM binding, luminescence | 190,000 compounds, 3.6% hits | inhibition, % at 15 µM;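 note: 0% = both proteins with DMSO and 100% = one protein alone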
Target sequence (P42858 whole entry, looked up, stated change not applied): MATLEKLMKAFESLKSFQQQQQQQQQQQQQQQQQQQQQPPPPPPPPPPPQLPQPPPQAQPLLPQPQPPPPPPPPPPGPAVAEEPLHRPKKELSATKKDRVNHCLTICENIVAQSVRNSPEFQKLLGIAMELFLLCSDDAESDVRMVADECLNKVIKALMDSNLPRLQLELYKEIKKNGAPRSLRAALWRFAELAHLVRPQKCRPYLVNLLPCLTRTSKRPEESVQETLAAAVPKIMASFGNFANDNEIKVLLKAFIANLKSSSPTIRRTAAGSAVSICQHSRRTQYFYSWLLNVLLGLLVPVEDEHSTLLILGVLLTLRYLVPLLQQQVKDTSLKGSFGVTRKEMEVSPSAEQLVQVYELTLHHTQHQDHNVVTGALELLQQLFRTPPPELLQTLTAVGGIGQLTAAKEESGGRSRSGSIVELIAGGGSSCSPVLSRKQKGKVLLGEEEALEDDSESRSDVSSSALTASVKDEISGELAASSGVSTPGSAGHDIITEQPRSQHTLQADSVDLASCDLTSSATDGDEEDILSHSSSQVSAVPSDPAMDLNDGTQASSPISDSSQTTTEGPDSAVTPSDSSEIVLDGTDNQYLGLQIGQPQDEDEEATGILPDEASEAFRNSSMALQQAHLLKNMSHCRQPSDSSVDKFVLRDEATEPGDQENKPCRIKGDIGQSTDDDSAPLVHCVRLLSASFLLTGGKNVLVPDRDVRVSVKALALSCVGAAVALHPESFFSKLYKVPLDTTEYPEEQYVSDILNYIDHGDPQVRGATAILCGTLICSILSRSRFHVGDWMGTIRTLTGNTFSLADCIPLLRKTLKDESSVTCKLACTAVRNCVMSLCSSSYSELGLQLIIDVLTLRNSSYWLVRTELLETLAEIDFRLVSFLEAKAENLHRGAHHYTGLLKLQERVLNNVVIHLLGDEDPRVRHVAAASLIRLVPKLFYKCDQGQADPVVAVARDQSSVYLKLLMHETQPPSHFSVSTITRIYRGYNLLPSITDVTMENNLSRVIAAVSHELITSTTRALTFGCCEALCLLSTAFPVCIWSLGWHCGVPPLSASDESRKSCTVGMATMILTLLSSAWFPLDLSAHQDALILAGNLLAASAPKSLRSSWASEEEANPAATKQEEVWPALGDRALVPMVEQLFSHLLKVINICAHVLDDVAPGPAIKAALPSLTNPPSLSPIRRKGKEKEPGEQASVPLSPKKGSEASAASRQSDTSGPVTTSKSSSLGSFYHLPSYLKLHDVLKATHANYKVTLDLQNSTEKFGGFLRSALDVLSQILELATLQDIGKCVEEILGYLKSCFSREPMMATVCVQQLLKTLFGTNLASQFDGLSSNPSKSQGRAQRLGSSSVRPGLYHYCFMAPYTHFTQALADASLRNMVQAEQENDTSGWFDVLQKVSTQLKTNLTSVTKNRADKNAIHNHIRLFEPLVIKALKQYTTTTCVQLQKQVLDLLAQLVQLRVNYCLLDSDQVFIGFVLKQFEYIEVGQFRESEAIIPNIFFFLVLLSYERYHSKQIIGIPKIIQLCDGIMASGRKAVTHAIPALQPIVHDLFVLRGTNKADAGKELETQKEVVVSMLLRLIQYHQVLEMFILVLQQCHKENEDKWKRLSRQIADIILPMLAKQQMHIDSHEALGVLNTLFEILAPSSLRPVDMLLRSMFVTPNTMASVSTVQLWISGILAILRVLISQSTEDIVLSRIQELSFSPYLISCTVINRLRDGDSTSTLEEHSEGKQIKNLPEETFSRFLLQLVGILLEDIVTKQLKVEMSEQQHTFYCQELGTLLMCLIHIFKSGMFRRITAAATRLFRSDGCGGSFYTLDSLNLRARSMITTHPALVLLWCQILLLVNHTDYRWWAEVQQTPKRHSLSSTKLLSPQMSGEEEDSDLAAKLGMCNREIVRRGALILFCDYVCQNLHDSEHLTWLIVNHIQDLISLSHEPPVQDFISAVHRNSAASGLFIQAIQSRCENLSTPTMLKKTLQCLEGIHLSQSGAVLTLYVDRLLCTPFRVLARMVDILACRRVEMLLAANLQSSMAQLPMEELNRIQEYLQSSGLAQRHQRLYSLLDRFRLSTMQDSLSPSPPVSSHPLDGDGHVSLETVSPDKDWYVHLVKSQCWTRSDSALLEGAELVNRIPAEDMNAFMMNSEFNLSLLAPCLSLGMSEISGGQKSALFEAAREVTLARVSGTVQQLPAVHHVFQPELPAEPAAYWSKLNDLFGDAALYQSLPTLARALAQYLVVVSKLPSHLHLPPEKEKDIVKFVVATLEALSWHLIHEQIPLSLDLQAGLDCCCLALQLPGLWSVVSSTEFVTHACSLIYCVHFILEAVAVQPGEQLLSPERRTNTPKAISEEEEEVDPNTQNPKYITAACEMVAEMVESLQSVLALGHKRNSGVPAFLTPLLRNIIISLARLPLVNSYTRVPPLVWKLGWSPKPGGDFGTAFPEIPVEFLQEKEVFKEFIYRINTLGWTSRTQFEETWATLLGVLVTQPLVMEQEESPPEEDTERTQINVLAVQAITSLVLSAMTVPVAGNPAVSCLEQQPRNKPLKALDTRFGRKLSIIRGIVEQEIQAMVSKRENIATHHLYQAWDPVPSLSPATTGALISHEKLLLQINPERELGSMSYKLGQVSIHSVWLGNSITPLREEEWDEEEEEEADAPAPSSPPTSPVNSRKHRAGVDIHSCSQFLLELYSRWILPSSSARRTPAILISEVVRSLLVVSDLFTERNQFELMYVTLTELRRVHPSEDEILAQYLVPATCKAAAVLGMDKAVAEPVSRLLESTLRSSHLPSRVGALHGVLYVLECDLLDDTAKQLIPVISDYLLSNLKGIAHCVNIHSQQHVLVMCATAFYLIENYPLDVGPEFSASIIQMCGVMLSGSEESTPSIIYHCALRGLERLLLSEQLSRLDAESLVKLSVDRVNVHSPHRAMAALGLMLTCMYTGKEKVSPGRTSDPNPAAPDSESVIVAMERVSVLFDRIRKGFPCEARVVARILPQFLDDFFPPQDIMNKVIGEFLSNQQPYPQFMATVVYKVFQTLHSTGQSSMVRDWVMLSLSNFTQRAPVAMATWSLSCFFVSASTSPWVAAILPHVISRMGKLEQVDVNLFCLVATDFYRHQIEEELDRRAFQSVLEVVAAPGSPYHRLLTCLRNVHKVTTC
Pf apPOL inh: Pf-apPOL inhibitors, biochemical, fluorescence; inhibition, % at 10 µM; AID 1794808, 2022; Plasmodium falciparum apicoplast DNA polymerase (apPOL); Recombinant Pf-apPOL, molecular beacon fluorescence, 1.5 h; 210,000 compounds, 0.25% hits
* marks the source's active call; other numbers are inactive results; i = inactive; . = no result shown. Rows were chosen to be rich in hits. Some 3.5% of all compounds tested hit in one or more screens of this group. Cut-off read from the data, not from the text of the source: active = inhibition above about 50%; inactive = the rest.

SMILES | mHTT CaM bind | Pf apPOL inh
CC1=NN(c2ccc(Cl)c(Cl)c2)C(=O)/C1=C/c1ccc(C)c([N+](=O)[O-])c1 | 12.0 | -0.1
COc1cc(NCc2cc(OC)c(O)c([N+](=O)[O-])c2)cc(OC)c1 | 64.7* | 2.7
Cc1cc(N2CCC(C)CC2)nc2ccc(NC(=O)c3cncc(Br)c3)cc12 | 6.0 | -3.0
Cc1cccc(CNC(=O)c2nn(C)c3c2CN(C(=O)Cc2ccccc2)CC3)c1 | 63.5* | 11.1
Cn1nc(C(=O)NCc2ccc(F)cc2)c2c1CCN(C(=O)c1cccc(F)c1)C2 | -3.1 | -7.7
COc1ccc(NC2=C(C)C(=O)CC2)cc1 | -3.2 | -2.0
COCCCNC(=O)NC1CC(=O)N(Cc2ccccc2)C1 (stereo unspecified) | -6.8 | -5.2
C(=C\c1nc(N2CCOCC2)c2ccccc2n1)/c1ccccc1 | -23.0 | -1.3
Cc1sc(NC(=O)c2ccc(S(=O)(=O)N3CCc4ccccc43)cc2)c(C#N)c1C | 10.7 | 6.4
N=C1NC(=O)/C(=C/c2cc(Br)cc(Cl)c2O)S1 | 9.0 | -2.8
COc1ccc(C2CCC3(CCC(=O)N3CCOC(=O)C(C)C)CC2)cc1 (stereo unspecified) | 23.2 | -9.2
O=c1ccc(-n2ccnc2)nn1CCNS(=O)(=O)C=Cc1ccccc1 | -5.8 | 3.3
CCC(CC)C(=O)NCCC1CCN(C(=O)NC2CCCCC2)CC1 | -2.3 | -8.6
Cc1ccc(Nc2nc(-c3c(C)nc4ncccn34)cs2)cc1 | 80.0* | -1.0
COC(=O)c1ccc(N2C(c3cccc(OC)c3)=Cc3ccc(F)cc3C2c2c(C)[nH]c3ccccc23)cc1 (stereo unspecified) | 2.0 | 1.0
O=[N+]([O-])c1cccc(/C=C/c2ccccn2)c1 | -2.1 | 67.3*
Cc1ccc(Nc2nc(-c3ccc(F)cc3)cs2)cc1C | 97.9* | -0.8
O=C1Nc2ccc(Br)cc2/C1=C\c1c(Cl)cccc1Cl | 100.0* | 2.8
CCOCC(=O)N1CCCC(c2ccnc(Nc3ccc(OC)cc3)n2)C1 (stereo unspecified) | 6.7 | -2.4
Cc1cccc(C(=O)Nc2c3c(nn2-c2ccc([N+](=O)[O-])cc2)CSC3)c1 | 19.0 | -6.0
COc1ccccc1NC(=O)c1nn(C)cc1Br | -3.0 | 61.2*
COc1ccc(S(=O)(=O)Nc2ccc(S(=O)(=O)Nc3cc(C)ccc3C)cc2)cc1OC | 3.2 | 4.8
O=C(c1ccco1)N(CCCn1ccnc1)c1nc2c(Cl)cccc2s1 | 32.1 | 0.3
C=CCn1c(=N)c(C(=O)NCc2ccccc2)cc2c(=O)n3cccc(C)c3nc21 | 5.0 | -2.2
Cc1ccc(NC(=O)CCCN2C(=O)c3cccnc3C2=O)c(Cl)c1 | 9.0 | -19.3
SMILES | mHTT CaM bind | Pf apPOL inh
Cc1ccc(-c2ccc(N)cc2)o1 | 55.1* | -0.8
Cc1cc(C(=O)Nc2nc3c(s2)COc2ccccc2-3)on1 | 0.9 | 7.0
CC(C)C1C(=O)N(Cc2cn(CCC3OCCCO3)nn2)CCS(=O)(=O)N1Cc1ccc(-c2cccc(N(C)C)c2)cc1 (stereo unspecified) | 61.1* | -6.3
O=C(Nc1c2c(nn1-c1ccc(Cl)cc1)CSC2)C1CCCC1 | 2.0 | 3.2
CC1(C)CC(NC(=O)C23CC4CCC2(C)C4(C)CO3)CC(C)(C)N1 (stereo unspecified) | -2.1 | -2.4
O=C(Nc1ccc(F)c(F)c1)c1ccc(F)c(S(=O)(=O)NCCc2ccc(Cl)cc2)c1 | 50.0* | -22.7
COCCN=C1Nc2ccccc2NC12CCCN(C(=O)CCc1c[nH]c3ccccc13)C2 (stereo unspecified) | 70.8* | -2.9
COc1cccc2c1C(=O)c1c(O)c3c(c(O)c1C2=O)CC(O)(C(=O)CO)CC3OC1CC(N)C(O)C(C)O1 (stereo unspecified) | . | i
COc1ccc(C2=N/C(=C\c3ccc(C)cc3)C(=O)O2)cc1[N+](=O)[O-] | 6.0 | -1.9
Cc1ccc2c(c1)N(Cc1ccc(C(=O)NCc3ccncc3)cc1)C(=O)CO2 | 11.0 | 1.3
CCCOc1ccc(OCCSc2nc(N)cc(=O)[nH]2)cc1 | 0.3 | 2.9
CSc1cccc(NC(=O)C2CCN(c3nccc(C)n3)CC2)c1 | -4.8 | 8.0
CCC1(CC)C(=O)NC(=O)NC1=Nc1ccc(C)cc1 | 3.0 | -0.7
